Data on 18 compounds can be found in PubChem BioAssay (NCATS).

The structures appear in SMILES notation. Records with an inconclusive call do not appear. Active and inactive are the calls of the source. Calls follow the shape of the dose curve; as a rule, active = well fitted inhibition curve with a large enough effect; inconclusive = small, poorly fitted or top-dose-only effect; inactive = flat fitted curve, though single readings scatter.

For this assay, the system named is HACAT. Kind of assay: qHTS assay to identify novel small-molecules to repurpose for Merkel cell carcinoma treatment (AID 1296009). Also: nearly all actives have a fitted effect of over 60% in size. As to conditions: MCC and control cell lines, CellTiter-Glo viability, 72 h; at 44.8 µM (top of the series) unless noted. Put shortly: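 Luminescence from CellTiter-Glo, read 10 min after addition at room temperature, reported viability following a 72 hr, 37 degree celsius treatment with NPC or MIPE compounds in titration; values normalized to plate controls.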
(In qHTS, concentration-response curves come from the screen itself.)
Regarding `COc1ccc(CCC(C)=O)cc1`, the compound was called inactive.
Consider `C[C@@H]1CCC[C@H](C)N1CCCC(O)(c1ccccc1)c1ccccn1` (stereo partly drawn), for which the compound was called inactive.
The result for `CCCC(CCC)(C(=O)OCC)C(=O)OCC` reads “inactive”.
In the case of `CC(NC(CCc1ccccc1)C(=O)O)C(=O)N1C(=O)N(C)CC1C(=O)O` (stereo not drawn) it was “inactive”; in that of `CC(C)N(CCC(=O)c1ccc2ccccc2c1)Cc1ccccc1`, “inactive; activator”; in that of `CCn1ccc(NS(=O)(=O)c2ccc(N)cc2)nc1=O`, “inactive”.
As for `CO/N=C(\C(=O)O)c1csc(NC(=O)CCl)n1`, the compound was called inactive.
As for `CC(Oc1c(Cl)cccc1Cl)C1=NCCN1` (stereo not drawn), the call was inactive.
`CC(=O)O[C@@H]1CC2C3CCc4cc(OC(=O)c5ccccc5)ccc4C3CCC2(C)[C@H]1OC(C)=O` (stereo partly drawn): the compound was called inactive.
On to `CCN(CC)C(=O)C1CN2CCc3cc(OC)c(OC)cc3C2CC1OC(C)=O` (stereo not drawn), for which the compound was called inactive.
Turning to `CN(C)CCN(Cc1ccsc1)c1ccccn1`, the compound was called inactive.
In the case of `CCCCCCOC(=O)NC(=N)c1ccc(NCc2nc3cc(C(=O)N(CCC(=O)OCC)c4ccccn4)ccc3n2C)cc1` it was “inactive”; in that of `Cc1cccc(OCC(O)CNC(C)(C)C)c1C` (stereo not drawn), “inactive”; in that of `CCCCC(O)/C=C(C)/C=C/C=C/C(=O)N1CCCC1=O` (stereo not drawn), “inactive”.
In the case of `C[C@H]1C[C@@H]2[C@H]([C@@H](O)C[C@@]3(C)[C@H]2CC[C@]3(O)C(=O)CO)[C@@]2(C)C=CC(=O)C=C12` it was “inactive”; in that of `O=C(c1ccco1)N1CCNCC1`, “inactive”.
Take `CCN(CC)CC(=O)Nc1c(C)cccc1C(=O)OC`: the outcome was inactive.
The result for `C=C(C)C(=O)OCC(O)CO` (stereo not drawn) reads “inactive”.
